IL-1B inflam inh = inflammasome signaling inhibition, IL-1 beta readout. THP-1 LPS/ATP IL-1B secretion, AlphaLISA, 16 h; active compounds read low. activity change, % at 57.5 µM. hit rate 4.7% among 360,000; in the data active = activity change below about -50%; inconclusive = mostly about -30% to -49%
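THP-1 cells pretreated 1 hr with compounds (up to 57.5 uM final), then stimulated with LPS (250 ng/mL final) plus ATP (1.25 mM final); secreted IL-1B measured by AlphaLISA after 16 hr, decreased signal indicating inhibition.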
HT1080-NT tox = kills 2HG-producing HT-1080-NT fibrosarcoma cells. HT-1080-NT fibrosarcoma viability, CellTiter-Glo ATP luminescence, 48 h. hit rate 1.6% among 360,000. Potency, µM (series often up to 46.1 µM), for inactives: at the highest dose activity, negative = less viability, most hits filed as cytotoxic;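 also: NT is the 2HG producing partner of a matched IDH1 knockdown line; potency is read from the fitted curve at half-maximal effect; 0% = DMSO-treated cells and -100% = media-only wells without cells; nearly all actives have a fitted effect of over 55% in size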
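Luminescent CellTiter-Glo readout after 48 hours of compound exposure at 37 degrees C defined viability of HT-1080-NT cells. Activity was normalized to DMSO wells and cell-free media wells; concentration-response curves were fitted and assigned curve classes.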
TDP1 cell noCPT = qHTS for Inhibitors of human tyrosyl-DNA phosphodiesterase 1 (TDP1): qHTS in cells in absence of CPT; DT40 Tdp1-/- hTDP1 cells, no CPT, ATP luminescence, 48 h; Potency, µM (doses to about 46.2 µM), for the others: at the highest dose activity change, negative = growth inhibition, hits mostly inhibitors; hit rate 15% among 420,000; also: potency is read from the fitted curve at half-maximal effect; nearly all actives have a fitted effect of over 55% in size
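Seeded 400 DT40-hTDP1 cells/well (vehicle DMSO, no 20 nM CPT); pinned compounds; ≥48 hr at 37 °C; CellTiter-Glo luminescence as viability measure.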
TDP1 cell CPT = DT40-hTDP1 cell growth loss with CPT | chicken DT40 Tdp1-/-;hTDP1 cells + 20 nM CPT, ATP luminescence, 48 h | AID 686979 | Potency, µM (highest dose often 46.2 µM), inactives show top-dose activity change, negative = growth inhibition, hits mostly inhibitors | hit rate 12% among 420,000; also: potency is read from the fitted curve at half-maximal effect; nearly all actives have a fitted effect of over 55% in size
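Chicken DT40 Tdp1-/- cells complemented with human TDP1, 400 cells/well, exposed to compounds plus 20 nM camptothecin for at least 48 h at 37 C; viability read as ATP content by CellTiter-Glo luminescence.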
HT1080 IDH1KD tx = toxicity to HT-1080 IDH1 knockdown cells (counter line) | Potency, µM (series often up to 46.1 µM), for the others: top-dose activity, negative = toxicity, hits mostly cytotoxic | HT-1080 IDH1 knockdown viability, ATP luminescence, 48 h | hit rate 2% among 360,000;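 also: potency is read from the fitted curve at half-maximal effect; 0% = DMSO wells and -100% = cell-free medium wells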
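Luminescent ATP read-out (CellTiter-Glo, 10 min at room temperature) after 48 h compound exposure at 37 °C gave viability of IDH1-knockdown HT-1080 cells. Activity was normalised to DMSO and cell-free wells, then fitted as concentration-response curves.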
Starred values were filed as active, the others as inactive; ? = inconclusive; / = no result given; [ ] = remark or other dose. The list is not random: actives were taken first. Their share in the collection is about 19%. Unless noted, calls follow the shape of the dose curve; as a rule, active = well fitted curve in the direction sought with a large enough effect; inconclusive = small, poorly fitted or top-dose-only effect, or another doubt; inactive = no such curve, though single readings can be large; an effect the other way counts as inactive or inconclusive. Unless noted, % is scaled to controls: 0 for no effect and ±100 for the full control effect.

SMILES	IL-1B inflam inh	HT1080-NT tox	TDP1 cell noCPT	TDP1 cell CPT	HT1080 IDH1KD tx
CCOc1ccc(CNC(=O)C2CCCN(S(=O)(=O)N3CCC(C)CC3)C2)cc1OC (stereo not drawn)	-13.7	0.4%	?	?	-1.4%
COCCN(Cc1ccccc1)C(=O)c1cc(S(=O)(=O)N2CCCCCC2)ccc1OC	-11.1	-3.1%	?	?	3.3%
CC(C)CCn1c(NCCc2ccccc2)nc2c1c(=O)n(C)c(=O)n2C	-28.7	-29.9%	20.6µM*	13µM*	?
COCc1oc2ccc(NS(=O)(=O)c3ccc(C)cc3)cc2c1C(=O)OC	/	/	2.31µM*	3.66µM*	/
CCc1ccc(NC(=O)c2ccc(-c3ccccc3)s2)cc1	/	/	?	-17.3%	/
CSc1nc(Nc2ccc(C)cc2C)cc(-c2ccccc2)n1	/	/	16.4µM*	16.4µM*	/
O=S(=O)(Nc1ccc2c(c1)nc1n2CCN(Cc2ccccc2)C1)c1ccc(F)cc1	0.0	-1.0%	?	25.9µM*	-0.9%
CCCCn1c(SCC(=O)Nc2ccc3c(c2)CCC3)nc2ccccc2c1=O	2.0	-1.7%	0.2%	?	-1.2%
C[C@H](CO)N1C[C@H](C)[C@@H](CN(C)C)Oc2c(NC(=O)Cc3ccccc3)cccc2C1=O	52.6	0.6%	-24.1%	?	0.6%
Cc1cc(C)n(/N=C/c2ccc(C(C)C)cc2)c(=O)c1C#N	-17.9	11.8%	8.2µM*	?	15.2%
CCN1CCN(S(=O)(=O)c2ccc(Cl)c(C(=O)N(CC)Cc3ccccc3)c2)CC1	-4.5	-0.4%	?	?	-2.0%
COc1cc(NC(=O)CSc2nc3[nH]c(=O)cc(O)c3s2)cc(OC)c1OC	1.6	-1.6%	?	0.5%	-1.1%
O=C(/C=C/c1ccccc1)c1ccccn1	-12.5	?	16.4µM*	23.1µM*	?
CCCNC(=O)C1(C)CCN(C(=O)c2cc(C(C)(C)C)nn2C)C1 (stereo not drawn)	23.1	0.5%	1.6%	-7.2%	18.7%
Cc1ccc(-c2csc(=Nc3ccccc3)n2Cc2ccc3c(c2)OCO3)cc1C	/	/	6.51µM*	?	/
CCCCN(C)Cc1c(C)[nH]c2c(ccc3ccccc32)c1=O	8.7	-7.3%	1.2%	-1.5%	3.7%
COc1ccc(N2CCCn3c2nc2c3c(=O)n(CCc3ccccc3)c(=O)n2C)cc1	-24.1	3.1%	14.6µM*	?	6.9%
COC(=O)c1c(NC(=O)c2nc(SCc3ccc(F)cc3)ncc2Cl)sc2c1CCCC2	/	/	18.4%	-5.6%	/
O=C(COC(=O)c1ccccc1Nc1ccccc1)c1ccccc1	-60.0*	-3.2%	-25.1%	-15.7%	-23.0%
COc1ccccc1N1CCN(C(=O)c2ccc3nc(-c4ccco4)c(-c4ccco4)nc3c2)CC1	?	?	20.6µM*	?	?
Cc1ccc(CN(C(=O)COc2ccc([N+](=O)[O-])cc2)c2ccccn2)cc1	/	/	16.4µM*	?	/
CC/C(=C\C(=O)c1ccncc1)Nc1ccc(Br)cc1	-67.3*	-0.3%	?	?	-8.0%
Cc1ccc(NC(=O)Cn2nc(C)c(S(=O)(=O)N(C)C)c2C)cc1C	9.6	0.0%	?	?	-4.0%
O=C(NNC(=O)C1CC(c2cccs2)=NO1)Nc1ccc(Cl)cc1 (stereo not drawn)	-0.6	10.7%	-3.9%	-8.5%	7.7%
c1ccc(-c2n[nH]c(-c3ccccn3)n2)nc1	-9.6	-5.9%	-19.4%	?	?
SMILES	IL-1B inflam inh	HT1080-NT tox	TDP1 cell noCPT	TDP1 cell CPT	HT1080 IDH1KD tx
CCOC(=O)c1cnc2c(ccc3ccccc32)c1NCCO	?	-21.7%	20.6µM*	?	?
C[C@@]12CCC3[C@@](CCC4[C@@]3(C)CCC[C@@]4(C)C(=O)NC3CCCCC3)(CC1=O)C2 (stereo partly drawn)	11.6	1.5%	23.1µM*	18.4µM*	3.9%
CC1=C(C(=O)N(C(C)C)C(C)C)CC(CC(=O)NCCN2CCOCC2)C(=O)N1Cc1ccccc1 (stereo not drawn)	29.5	13.0%	3.9%	10.9%	8.7%
CCOC(=O)c1cnc2c(C)c(C)ccc2c1Nc1ccc(S(=O)(=O)Nc2ncccn2)cc1	-92.7*	-0.3%	-4.3%	2.8%	-6.8%
CSCCC(NS(=O)(=O)c1ccc(C)cc1)C(=O)Nc1ccc(C)cn1 (stereo not drawn)	7.2	-0.6%	-3.6%	6.3%	-5.8%
CCc1ccc(Nc2n[n+](-c3ccccc3)c(-c3cccc(C)c3)s2)cc1	-20.4	-26.4%	5.8µM*	7.31µM*	-17.8%
O=C(CCCCCn1c(=O)[nH]c2ccccc2c1=O)N1CCN(Cc2ccc3c(c2)OCO3)CC1	-28.4	-8.5%	?	13µM*	-7.5%
COc1ccccc1C(CNC(=O)c1ccc(S(=O)(=O)N2CCCCC2)cc1)N(C)C (stereo not drawn)	11.4	6.8%	25.0%	5.8%	-3.0%
CCOC(=O)C1(Cc2ccccc2C(F)(F)F)CCN(Cc2ccc(COC)o2)CC1	?	?	8.2µM*	9.2µM*	?
CCN1CCN(c2ccc(S(=O)(=O)N3CCOCC3)cc2NC(=O)c2ccc(C(F)(F)F)cc2)CC1	-10.4	-1.5%	-13.9%	-5.4%	-1.8%
Cc1ccc(Cl)cc1NC(=O)C1CCCN1S(=O)(=O)c1ccc(-c2ccc(=O)[nH]n2)s1 (stereo not drawn)	-76.9*	-22.3%	14.6µM*	-25.3%	?
CCOc1ccccc1CN1CCN(Cc2cc(=O)c3ccccc3[nH]2)CC1CCO (stereo not drawn)	48.8	-9.5%	?	?	-26.5%
CCCn1c2ccccc2c2cnn(CC(=O)NCCN(C)C)c(=O)c21	-6.4	5.8%	-0.4%	-25.4%	19.8%
Cc1ccc(CNC(=O)c2c(Nc3ccccc3C)sc(C(=O)c3ccc(F)cc3)c2N)cc1	/	/	14.6µM*	?	/
COCCn1c(-c2cccs2)csc1=Nc1cccnc1	-2.5	-13.4%	?	?	-16.7%
Cc1ccc(C(=O)C(C)OC(=O)c2n[nH]c(=O)c3ccccc23)cc1 (stereo not drawn)	0.0	?	-5.6%	-27.0%	18.7%
CCC(=O)N1CCc2cc(S(=O)(=O)NC(C(=O)Nc3cc(OC)cc(OC)c3)C(C)C)ccc21 (stereo not drawn)	/	/	-16.3%	-9.2%	/
OCC1OC(n2cnc3c(N4CCCCC4)ncnc32)C(O)C1O (stereo not drawn)	0.0	-3.0%	-8.6%	-16.8%	-4.2%
COc1ccccc1C(=O)Nc1cccc(OCc2cc(=O)n3ccccc3n2)c1	/	/	-21.2%	-15.1%	/
O=C(Nc1ccncc1)Nc1cccc(Cl)c1Cl	-21.7	-23.8%	?	23.1µM*	-21.3%
Cc1nn(C)c(C)c1CN(Cc1nc(CCC(C)C)no1)C(C)C	-6.3	-13.3%	0.581µM*	2.31µM*	?
CCN1C(=O)[C@H]2[C@@H](c3ccc(-c4ccccc4)cc3)N[C@@](CC(C)C)(C(=O)OC)[C@H]2C1=O	-1.6	9.6%	18.4µM*	25.9µM*	11.1%

High-throughput results deposited in PubChem BioAssay by National Center for Advancing Translational Sciences (NCATS).
